Measured values as given in PubChem BioAssay (NCATS).
Results filed as inconclusive are left out. A number with no mark means an inactive call. Calls of active or inactive are those of the source. Calls come from the whole dose curve; tested in HEK293 reporter line.

Test: qHTS for Inhibitors of the Functional Ribonucleoprotein Complex (vRNP) of Lassa (LASV) Arenavirus: LASV Primary Screen - GLuc reporter signal (AID 1347082); note: nearly all actives have a fitted effect of over 60% in size
Conditions: LASV minigenome vRNP, Gaussia luciferase reporter; series mostly up to 57.5 µM; activity change, negative = inhibition: at the top concentration
% is set by controls: 0 for no effect and ±100 for the full control effect; potency is the fitted concentration of half-maximal effect.

| SMILES | activity change, negative = inhibition | Potency |
| --- | --- | --- |
| C[C@H]([C@@H](O)[C@@H](O)[C@@H](C)C(C)(C)C)[C@H]1CC[C@H]2C3CC[C@H]4C[C@H](OS(=O)(=O)O)[C@@H](OS(=O)(=O)O)C[C@]4(C)[C@H]3CC[C@]12C (stereo not given in full) | -10.7% |  |
| CC(=O)O[C@H]1C(=O)[C@@]2(C)C([C@H](OC(=O)c3ccccc3)[C@]3(O)C[C@H](O)C(C)=C1C3(C)C)[C@]1(OC(C)=O)CO[C@@H]1C[C@H]2O (stereo not given in full) | -19.8% |  |
| COC(=O)C1CC23C=CCN4CCC5(c6ccccc6NC15C2C)C43 (stereo not given) | -31.1% |  |
| CO[C@H]1O[C@@H]2O[C@@]3(C)CC[C@@H]4[C@@H](C)CC[C@@H]([C@H]1C)[C@@]24OO3 | -8.89% |  |
| O=C(O)CCNc1cc(N2CCc3ccccc3CC2)nc(-c2ccccn2)n1 | 4.09% |  |
| CC(C)OC(=O)CCCC=CC[C@@H]1[C@H](C=C[C@@H](O)COc2cccc(C(F)(F)F)c2)[C@H](O)C[C@@H]1O |  | 38.5 µM (active) |
| COC(=O)C1C2CC3c4[nH]c5cc(OC)ccc5c4CCN3CC2CC(O)C1OC (stereo not given) | 13% |  |
| CC(=O)O[C@@]12CO[C@@H]1C[C@@H](O)[C@@]1(C)C(=O)[C@H](O)C3=C(C)[C@@H](OC(=O)[C@H](O)[C@@H](NC(=O)c4ccccc4)c4ccccc4)C[C@@](O)([C@@H](OC(=O)c4ccccc4)C12)C3(C)C (stereo not given in full) | -25.4% |  |
| CNCCCCc1cnc(C)c2[nH]c3ccccc3c12 | -10.6% |  |
| C=C1C(=O)[C@@]23[C@H](O)C[C@@H]4C(C)(C)CC[C@H](O)[C@]4(C)[C@@H]2C[C@H](O)[C@@H]1[C@H]3O |  | 8.91 µM (active) |
| COc1cc(/C=C/C(=O)c2ccc(O)cc2O)ccc1O | 5.2% |  |
| Oc1ccc([C@@H]2Oc3ccc(O)cc3[C@@H]3CCC[C@@H]32)cc1 | -37% |  |
| CO[C@H]1[C@@H](O)[C@@H](C)O[C@H](O[C@H]2[C@H](Oc3cccc4c(O)c5c(=O)oc6ccc(C)c7c(=O)oc(c34)c5c67)O[C@H](C)[C@H](O)[C@@H]2O)[C@@H]1O | -4.65% |  |
| O=c1ccn([C@@H]2O[C@H](COP(=O)(O)O)[C@@H](O)[C@H]2O)c(=O)[nH]1 | -3.26% |  |
| O=C(O)C[C@H](O)C[C@H](O)C=Cc1c(C2CC2)nc2ccccc2c1-c1ccc(F)cc1 | -26.6% |  |
| CCCCCOC(=O)Nc1nc(=O)n([C@@H]2O[C@H](C)[C@@H](O)C2O)cc1F (stereo not given in full) | -25.9% |  |
| COc1ccc(C2CC(=O)c3c(O)cc(O)cc3O2)cc1O (stereo not given) | -10.5% |  |
| COc1cc([C@@H]2c3cc4c(cc3C[C@H]3COC(=O)[C@@H]32)OCO4)cc(OC)c1O | -3.99% |  |
| COC(/C(C)=C/C=C/C(C)=C/c1coc(C)n1)C(C)C1CC(O)C2(C)OC2C=CC(C)C2CC(CC(=O)O2)CC2OC2C(=O)O1 (stereo not given) | 6.14% |  |
| C/C=C(\C)C(=O)N[C@@H](c1ccccc1)[C@@H](O)C(=O)O[C@H]1C[C@@]2(O)[C@@H](OC(=O)c3ccccc3)C3[C@](C)(C(=O)[C@H](O)C(=C1C)C2(C)C)[C@@H](O)C[C@H]1OC[C@@]31OC(C)=O (stereo not given in full) | -37.7% |  |

| SMILES | activity change, negative = inhibition | Potency |
| --- | --- | --- |
| CC=CC(=O)N(CC)c1ccccc1C | 22.9% |  |
| CC(C)(O)CC[C@@H](O)[C@](C)(O)[C@H]1CC[C@@]2(O)C3=CC(=O)[C@@H]4C[C@@H](O)[C@@H](O)C[C@]4(C)[C@@H]3CC[C@]12C | 1.21% |  |
| CCCCCC(=O)N[C@@H](c1ccccc1)[C@@H](O)C(=O)O[C@H]1C[C@@]2(O)[C@@H](OC(=O)c3ccccc3)C3[C@](C)(C(=O)[C@H](O)C(=C1C)C2(C)C)[C@@H](OC1OCC(O)C(O)C1O)C[C@H]1OC[C@@]31OC(C)=O (stereo not given in full) | -11.4% |  |
| CC[C@H]1OC(=O)[C@H](C)[C@@H](O[C@H]2C[C@@](C)(OC)[C@@H](O)[C@H](C)O2)[C@H](C)[C@@H](O[C@@H]2O[C@H](C)C[C@H](N(C)C)[C@@H]2O)[C@](C)(OC)C[C@@H](C)C(=O)[C@H](C)[C@@H](O)[C@]1(C)O | -5.45% |  |
| CC(C)c1c(C(=O)Nc2ccccc2)c(-c2ccccc2)c(-c2ccc(F)cc2)n1CC[C@H](O)C[C@@H](O)CC(=O)O | -29.4% |  |
| COc1ccc(-c2cc(=O)c3c(O)cc(O)c(-c4cc(-c5cc(=O)c6c(O)cc(OC)cc6o5)ccc4OC)c3o2)cc1 | 9.52% [at 24.7 µM] |  |
| Cc1cnn(C)c1C(=O)Nc1cc(Nc2ccc3c(C=Cc4ccccn4)n[nH]c3c2)ccc1F |  | 21.7 µM (active) |
| C=C1C(=O)O[C@@H]2C[C@@H](C)[C@H]3C=CC(=O)[C@]3(O)C[C@@H]12 | -25.8% |  |
| C=CC(C)(C)c1[nH]cnc1/C=C1\NC(=O)C(C(C)C)NC1=O (stereo not given) | -32.3% |  |
| CC(C)c1oc(=O)cc2c1[C@@H](O)[C@H]1OC(=O)[C@@]3(C)CC[C@@H](O)[C@@]2(C)C13 (stereo not given in full) |  | 5.62 µM (active) |
| CON=C(C(=O)N[C@@H]1C(=O)N2C(C(=O)O)=C(CSC(=O)c3ccco3)CS[C@H]12)c1csc(N)n1 | -3.53% |  |
| COc1cc2c(cc1OC)-c1c(OC)c(OC)c(OC)c3ccnc(c13)C2=O | -2.88% |  |
| O=C1C=CC(O)(c2cc(=O)c3c(O)cc(O)cc3o2)C=C1 |  | 17.8 µM (active) |
| C[C@H]1CCC[C@@H](O)CCC/C=C/c2cc(O)cc(O)c2C(=O)O1 | -33.2% |  |
| COC(=O)c1cc(O)cc(OC)c1Oc1cc(C)cc(O)c1C(=O)O | -28.9% |  |
| CCOC(=O)C1=C(C)NC(C)=C(C(=O)OCC)C1c1c(F)c(F)c(F)c(F)c1F | -30.3% |  |
| CC1=CC(C)CC(C)OC(=O)CC(c2ccc(O)cc2)NC(=O)C(Cc2c(Br)[nH]c3ccccc23)N(C)C(=O)C(C)NC(=O)C(C)C1 (stereo not given) | -14.2% |  |
| COc1ccc(C2COc3cc(O)ccc3C2)c(OC)c1O (stereo not given) | -32.3% |  |
| C/C=C1\NC(=O)[C@H](CC(N)=O)N(C)C(=O)C([C@@H](C)O)NC(=O)C(CCCc2ccc(OC)cc2)NC(=O)[C@H](C(C)C)NC(=O)/C(=C\C)NC(=O)[C@H](O)[C@@H](C[C@@H](O)CCCCCCC)NC(=O)[C@H](C)NC(=O)CN(C)C(=O)[C@H](CCC(N)=O)NC1=O (stereo not given in full) | -30.9% |  |
| O=C(/C=C/c1ccccc1)NCCc1ccccc1 | -1.92% |  |
